Bioassay records deposited in PubChem by National Center for Advancing Translational Sciences (NCATS).
This is a sample that favours compounds with a hit; in the whole collection about 0.51% have one here.
Epigenetic derep – regulators of epigenetic silencing causing reporter derepression in mouse cells; Potency, µM (titrated, usually from 53.9 µM), actives largely listed as activators; AID 1865; murine LDR cells, GFP reporter derepression, 30 h; 280,000 compounds, 0.2% hits; note: nearly all actives have a fitted effect of over 60% in size
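Murine LDR cells carrying a silenced, genomically integrated CMV-driven GFP reporter were exposed to compound for 30 hours at 37 C. After PBS washes, GFP-positive cells (20–120 um objects) were counted by laser-scanning microplate cytometry.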
Vif-A3G inh – Vif-A3G binding inhibition; Q9HC16; HeLa A3G-eYFP + Vif (tagged APOBEC3G with the HIV-1 protein that degrades it), YFP fluorescence, overnight; Potency, µM (series often up to 46.1 µM), most hits filed as inhibitors; 410,000 compounds, 0.076% hits; AID 602310; note: nearly all actives have a fitted effect of over 60% in size
Target sequence (Q9HC16 whole entry, looked up): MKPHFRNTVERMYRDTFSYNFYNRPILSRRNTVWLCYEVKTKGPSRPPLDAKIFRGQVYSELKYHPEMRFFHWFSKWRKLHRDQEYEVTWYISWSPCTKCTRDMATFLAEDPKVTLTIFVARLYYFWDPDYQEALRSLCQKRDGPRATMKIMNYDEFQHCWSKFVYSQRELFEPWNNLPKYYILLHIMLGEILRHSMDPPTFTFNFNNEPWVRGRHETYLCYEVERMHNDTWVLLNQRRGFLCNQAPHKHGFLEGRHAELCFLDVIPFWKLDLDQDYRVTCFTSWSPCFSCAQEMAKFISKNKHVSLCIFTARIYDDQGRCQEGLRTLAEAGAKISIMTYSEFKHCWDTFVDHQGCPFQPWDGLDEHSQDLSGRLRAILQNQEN
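HeLa cells stably expressing Vif and C-terminally eYFP-tagged A3G, seeded overnight at 37 deg C, then exposed to compound by pintool overnight at 37 deg C. Rise in yellow fluorescence (Ex 488/Em 500-530, Acumen) marks blocked Vif-driven A3G degradation.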
Vif-APOBEC3F blk – blocks the Vif interaction with APOBEC3F; HeLa A3F-eYFP + Vif (tagged APOBEC3F with the HIV-1 protein that degrades it), YFP fluorescence increase; Potency, µM (top dose mostly 46.1 µM); 390,000 compounds, 0.2% hits; note: nearly all actives have a fitted effect of over 65% in size
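HeLa cells stably expressing Vif plus C-terminally eYFP-tagged A3F were seeded, incubated overnight at 37 deg C, dosed with compound, incubated overnight again at 37 deg C. Yellow fluorescence (Ex 488/Em 500-530) reported blocked Vif-mediated A3F-eYFP degradation.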
PINK1 modulator – changes PINK1 expression. PINK1 immunofluorescence, high-content cytometry, 24 h. Potency, µM (top dose mostly 76.6 µM), hits mostly activators. 410,000 compounds, 0.2% hits; active = well fitted activation curve with a large enough effect; inconclusive = small, poorly fitted or top-dose-only effect; cell line not stated here; note: nearly all actives have a fitted effect of over 65% in size
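Stable cell line, 250 cells/well, 12 h attachment; compounds pinned at 5 concentrations, 24 h; CCCP control. Fixed with nuclear dye, primary antibodies 12 h at 10 degrees C, secondary plus cell stain; laser-scanning cytometer read.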
Numbers stand for hits; i = inactive; ? = inconclusive; nt = no result given; ! = a repeat was not active. Unless noted, calls come from the whole dose curve; as a rule, active = well fitted curve in the direction sought with a large enough effect; inconclusive = small, poorly fitted or top-dose-only effect, or another doubt; inactive = no such curve, though single readings can be large; an effect the other way counts as inactive or inconclusive.

SMILES	Epigenetic derep	Vif-A3G inh	Vif-APOBEC3F blk	PINK1 modulator
COc1ccc(-[n+]2c(-c3ccccc3)cc(-c3ccccc3)cc2-c2ccccc2)cc1	nt	i	i	16µM
CC(C)[C@@]1(NC(=O)[C@@H]2C[C@@H]3c4cccc5[nH]cc(c45)C[C@H]3N(C)C2)O[C@@]2(O)[C@@H]3CCCN3C(=O)[C@H](Cc3ccccc3)N2C1=O	22µM!	i	i	i
NC(=O)c1cc(N2CC2)c([N+](=O)[O-])cc1[N+](=O)[O-]	i	i	i	i
Nc1c(Br)cc2c3c(cccc13)-c1ccccc1-2	nt	?	11µM	i
O=[N+]([O-])[N-][n+]1cnn(Cc2ccccc2)c1	i	i	i	i
CCN1C(=O)c2ccccc2Sc2ccc(NC(=O)Nc3ccc(Br)c(C)c3)cc21	i	i	i	16µM
Cc1cccc(CN2CCCC(C(=O)c3cccc(OC(C)C)c3)C2)n1 (configuration not stated)	i	i	22µM	i
CC(C)(C)c1cc([N+](=O)[O-])cc(C(C)(C)C)c1O	i	i	i	5µM
CCCCn1c(O)c(C(C)=NCc2ccco2)c(=O)[nH]c1=O	i	i	i	i
O=c1[nH]c(O)c(C=NCCc2ccccc2)c(=O)[nH]1	i	i	i	i
Cn1cccc1/C=C1\C(=O)NC(=O)N(CCC2=CCCCC2)C1=O	i	i	i	i
COc1cccc(-c2nn3c(=O)cc(CN4CCN(C(=O)COc5ccccc5C)CC4)nc3s2)c1	i	i	i	i
Cn1c(O)c(C=NC2CCN(Cc3ccccc3)CC2)c(=O)[nH]c1=O	i	i	i	i
CCOC(=O)C1(c2ccccc2)Oc2ccccc2C(c2ccc(OC)cc2)=C1C(=O)OC (configuration not stated)	i	i	?	i
CN1C(=O)C(=Cc2ccc(N3CCCCC3)o2)C(=O)N(C)C1=S	i	?	4µM	i
COc1ccc(-n2c(/C=C/c3ccc(O)cc3)nc3ccccc3c2=O)cc1	nt	i	i	i
COC(=O)Cn1cc(/C=C2\C(=O)NC(=O)N(c3ccc(OC)cc3)C2=O)c2ccccc21	nt	i	?	35µM
Cc1cc(C(C#N)c2ccc(Cl)cc2)c(Cl)cc1NC(=O)c1cc(I)cc(I)c1O (configuration not stated)	nt	i	i	14µM
CC[n+]1c(/C=C/C=C/c2ccc(N(C)C)cc2)sc2ccccc21	i	i	i	i
CN(C)c1ccc(/C=C/c2cc[n+](C)c3ccccc23)cc1	i	i	i	25µM
O=c1c2ccccc2nc(/C=C/c2ccc(O)cc2)n1-c1ccc(O)cc1	nt	?	?	i
CCC(C(=O)Nc1ccccc1F)N1C(=O)CN=C(c2ccccc2)c2ccccc21 (configuration not stated)	i	i	i	i
O=c1[nH]c(O)c(/C=C2\C=Nc3ccc(OCc4ccccc4)cc32)c(=O)[nH]1	nt	i	13µM	32µM
O=C1/C(=C/c2ccc3c(c2)OCO3)SC(=S)N1CCC(=O)N(CCO)c1ccccc1	nt	i	22µM	i
CC(C)C[C@H](NC(=O)[C@H](Cc1ccccc1)NC(=O)CNC(=O)[C@H](CO)NC(=O)[C@@H](N)Cc1ccc(O)cc1)C(=O)N[C@H](C(=O)O)[C@H](C)O	i	nt	nt	nt
SMILES	Epigenetic derep	Vif-A3G inh	Vif-APOBEC3F blk	PINK1 modulator
CCCCn1c(N)c(N(CC(C)C)C(=O)c2cc(Br)c(Br)s2)c(=O)[nH]c1=O	nt	i	25µM	i
CCn1c(NN=O)nc2ccccc21	?	i	11µM	i
COc1ccc(-n2c(/C=C/c3ccc(O)c(OC)c3)nc3ccccc3c2=O)cc1	nt	i	20µM	i
CCCCn1c(O)c(/C=C2/C=CC=N2)c(=O)[nH]c1=O	i	10µM	?	i
C[C@@H]1CN([C@H](C)CO)C(=O)CCCn2cc(nn2)CO[C@H]1CN(C)C(=O)Oc1ccc2ccccc2c1	nt	i	i	i
Cc1ccc2oc(=O)c(-c3nc4ccc(C)cc4[nH]3)cc2c1	16µM	i	i	i
CN(C)c1ccc(/C=C/C=C/c2sc3ccccc3[n+]2C)cc1	i	i	i	5µM
CN(C)c1ccc(C=Cc2ccnc3c(O)cccc23)cc1	nt	i	?	i
CCN(CC)c1ccc(C=C2C(=O)N(C)C(=S)N(C)C2=O)o1	i	?	i	i
CCCc1nc2ccc(Br)cc2c(=O)n1-c1ccc([N+](=O)[O-])c(C(F)(F)F)c1	i	i	i	14µM
O=C1NC(=O)N(c2ccc3c(c2)OCO3)C(=O)/C1=C/c1ccc(N2CCCCC2)o1	i	?	22µM	i
CCC(C)C(=O)c1c(O)c(C)c2oc3c(C)c(O)c(C(=O)C(C)CC)c(O)c3c2c1O (configuration not stated)	i	nt	nt	16µM
ClCCN(CCCl)c1ccc(C=Cc2ccncn2)cc1	nt	i	22µM	i
O=c1[nH]c(=O)n(-c2ccccc2)c(O)c1N=Nc1ccc(Br)cc1	i	i	i	i
CCc1nc2ccc(Br)cc2c(=O)n1-c1ccccc1C(F)(F)F	nt	i	i	i
Nc1ccc2c(c1)Cc1cc([N+](=O)[O-])ccc1-2	?	?	11µM	i
CCN(CC)c1ccc(N=Cc2c(O)n(Cc3ccccc3)c(=O)[nH]c2=O)cc1	13µM	?	7.9µM!	i
O=C1NC(=O)N(c2ccccc2F)C(=O)/C1=C/c1ccc(Sc2nc3ccccc3[nH]2)o1	i	i	22µM	i
CCCCC1(CCCC)C(=O)NC(=Nc2cccc(C)c2)NC1=O	i	i	i	16µM
COc1cccc(C(=O)C2CCCN(Cc3cccc(C)n3)C2)c1 (configuration not stated)	i	i	?	i
CCCC1(CCC)C(=O)NC(=Nc2ccccc2)NC1=O	i	i	i	i
O=c1[nH]c(=O)n(Cc2ccccc2Cl)c(O)c1/C=C1/C=CC=N1	?	?	8.9µM	i
Cn1cccc1/C=C1\C(=O)NC(=O)N(Cc2ccccc2Cl)C1=O	i	i	11µM	i
O=P(O)(O)CN1CCNCCN(CP(=O)(O)O)CCNCC1	nt	i	i	i
O=C(/C=C/c1ccc2c(c1)OCO2)c1c(O)n(CCc2ccccc2)c(=O)[nH]c1=O	i	i	?	i
SMILES	Epigenetic derep	Vif-A3G inh	Vif-APOBEC3F blk	PINK1 modulator
O=c1c2ccccc2nc(/C=C/c2ccccc2O)n1-c1ccc(Br)cc1	?	i	10µM	i
COC(=O)C1=C(c2cccc(C#N)c2)C[C@@H]2CC[C@H]1N2C(=O)N1CCOCC1	nt	i	i	i
O=C(Cc1ccccc1)N1CCN(Cc2cccc(Br)c2)CC1	i	i	i	i
COC(=O)Cn1cc(C=C2C(=O)NC(=O)NC2=O)c2ccccc21	nt	i	i	i
COc1ccc(N2C(=O)NC(=O)/C(=C\c3cn(C)c4ccccc34)C2=O)cc1	nt	i	22µM	i
O=C(c1ccc(Cl)cc1)C1CCCN(Cc2cccc3ncccc23)C1 (configuration not stated)	i	i	i	i
CCN(CC)c1ccc(N=Cc2c(O)n(-c3ccccc3)c(=O)[nH]c2=O)cc1	i	i	i	i
COCCOC(=O)c1c(C)n(C)c2ccc(OC(=O)N(C)C)cc12	i	i	i	5.6µM
Cc1cc2c(cc1C)NP(=S)(c1ccccc1)N2	nt	i	?	i
